According to article PMC4336329 (PLoS ONE, 2015):
About 14,000 (4.5%) of roughly 310,000 compounds showed an effect of 50% or more. The effect is printed as a negative number. This is one part of a sample in which strong results are shown more often than they occur.

Biological target: human ether-à-go-go-related gene (hERG) potassium channel (human, UniProt Q12809)
Assay: primary screen, population patch clamp on CHO cells stably expressing hERG; higher = less effect of the substance
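Also: peak tail current of the secondary pulse compared with the same well before compound.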

Chain of human ether-à-go-go-related gene (hERG) potassium channel (Q12809 whole entry, looked up): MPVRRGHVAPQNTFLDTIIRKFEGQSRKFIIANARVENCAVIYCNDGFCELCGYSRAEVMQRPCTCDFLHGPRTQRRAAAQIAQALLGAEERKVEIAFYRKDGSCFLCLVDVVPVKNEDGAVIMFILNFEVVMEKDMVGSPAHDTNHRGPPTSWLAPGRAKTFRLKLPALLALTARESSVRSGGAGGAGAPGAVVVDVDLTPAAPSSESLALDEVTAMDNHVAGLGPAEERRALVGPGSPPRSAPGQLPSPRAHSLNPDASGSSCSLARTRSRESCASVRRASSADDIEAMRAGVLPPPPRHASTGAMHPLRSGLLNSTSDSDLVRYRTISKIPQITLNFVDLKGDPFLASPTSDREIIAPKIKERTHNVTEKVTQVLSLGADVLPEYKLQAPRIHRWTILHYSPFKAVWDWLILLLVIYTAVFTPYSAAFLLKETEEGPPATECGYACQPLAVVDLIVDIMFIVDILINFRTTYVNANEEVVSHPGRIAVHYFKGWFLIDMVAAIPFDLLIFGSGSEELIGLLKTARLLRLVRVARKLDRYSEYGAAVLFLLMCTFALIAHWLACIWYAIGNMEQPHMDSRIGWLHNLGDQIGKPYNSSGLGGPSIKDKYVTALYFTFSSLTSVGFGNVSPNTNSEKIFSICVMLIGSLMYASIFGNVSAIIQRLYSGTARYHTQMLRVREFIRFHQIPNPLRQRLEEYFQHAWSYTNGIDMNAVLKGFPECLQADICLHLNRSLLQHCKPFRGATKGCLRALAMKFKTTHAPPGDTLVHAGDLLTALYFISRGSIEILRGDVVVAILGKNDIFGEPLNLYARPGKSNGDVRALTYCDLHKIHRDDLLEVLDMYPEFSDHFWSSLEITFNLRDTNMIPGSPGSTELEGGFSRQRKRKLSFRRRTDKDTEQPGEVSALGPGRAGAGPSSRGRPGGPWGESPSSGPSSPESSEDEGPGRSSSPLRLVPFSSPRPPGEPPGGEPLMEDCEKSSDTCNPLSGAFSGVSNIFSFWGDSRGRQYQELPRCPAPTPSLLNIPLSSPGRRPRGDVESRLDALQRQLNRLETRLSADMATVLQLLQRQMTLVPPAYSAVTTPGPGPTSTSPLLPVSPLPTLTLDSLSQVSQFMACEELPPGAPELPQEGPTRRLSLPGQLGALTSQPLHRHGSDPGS

| Structure (SMILES) | hERG current change (%, negative = inhibition) at 10uM [%] |
| --- | --- |
| Cc1sc(NC(=O)CSc2nnc(C(C)C)n2C)c(C#N)c1C | -1.79 |
| O=[N+]([O-])c1ccc(N2CCCCC2)cc1N1CCOCC1 | -11.3 |
| COc1cc(NC(=O)Cn2cnc(S(=O)(=O)N3CCCCC3)c2)cc(OC)c1OC | 14.9 |
| O=C(NCCCOc1cccc(CN2CCCCC2)c1)c1ccc(Cl)c(Cl)c1.O=C(O)C(=O)O | -60.8 |
| COc1ccc(Cc2nc(C(=O)Nc3ccc(Cl)cc3)cs2)cc1 | -42.8 |
| CCCOc1ccc(C(O)(CCC)CCN2CCCCC2)cc1 (stereo not shown) | -56.1 |
| C=CCn1cc(C(=O)c2cc(Br)ccc2O)cc(C#N)c1=O | -17.5 |
| c1ccc2c(-c3nnc4n3CCCCC4)cc(-c3ccncc3)nc2c1 | -48.7 |
| CCNC(=O)NC(=O)CSc1nc2ccccc2n1CC(C)C | -4.02 |
| COC(=O)[C@]1(CC(C)C)N[C@H](c2ccc(-c3ccc(F)cc3)cc2)[C@@H]2C(=O)N(C)C(=O)[C@@H]21.O=C(O)C(F)(F)F | -15.7 |
| C#CCNC(=O)C1=C[C@@H](c2ccc(Br)cc2)[C@H](CCCO)[C@@H](OCC)O1 | -28.4 |
| CN(CC(=O)NC1CCCCC1)S(=O)(=O)c1ccc(Br)s1 | 20.1 |
| O=C(c1nn(Cc2ccccc2)c(=O)c2ccccc12)N1CCN(C/C=C/c2ccccc2)CC1 | -57.7 |
| O=C(CSc1nc2cc(Cl)ccc2s1)Nc1cccc(S(=O)(=O)N2CCOCC2)c1 | -10.7 |
| Cc1cc(NC(=O)C(C)SCC(=O)OCC(=O)N(Cc2ccccc2)C(C)(C)C)no1 (stereo not shown) | -35.4 |
| O=C(NCc1ccco1)C1CCCN(S(=O)(=O)c2ccc(-n3cnnn3)cc2)C1 (stereo not shown) | -61.8 |
| Brc1csc(C=Nc2ccc3c(c2)OCCOCCOCCOCCO3)c1 | -73.5 |
| C=CCN1C(=O)/C(=C/c2ccc(OC)cc2)S/C1=N/c1nccs1 | 13.4 |
| Cc1cccn2c(=O)c3cc(C(=O)NCCCn4ccnc4)n(C)c3nc12 | -11 |
| COc1ccc2[nH]c(C)c(CCNC(=S)Nc3ccccc3OC)c2c1 | 8.79 |
| COCCCNc1nc2nonc2nc1N1CCN(C2CCCC2)CC1 | -20.2 |
| C/C(=N\NC(=O)COc1ccccc1-c1ccccc1)c1ccccn1 | -6.93 |
| CCOc1ccc(N2CC(C(=O)Nc3nnc(CC)s3)CC2=O)cc1 (stereo not shown) | -53.6 |
| O=c1c2ccccc2nc(-c2ccco2)n1CCCn1ccnc1 | -53.9 |
| Cc1nn(-c2ccccc2)c2c1C(O)CC(C)(C)C2 (stereo not shown) | 17.8 |

| Structure (SMILES) | hERG current change (%, negative = inhibition) at 10uM [%] |
| --- | --- |
| COc1cc(C(=O)NC2CCCCC2)ccc1OC1CCN(C(C)=O)CC1 | 7.63 |
| Cc1cc(NC(=O)c2ccc(F)cc2)ccc1NC(=O)c1ccco1 | 2.98 |
| CCOC(=O)c1c(C)[nH]c(C)c1S(=O)(=O)NC(CC)CN1CCOCC1 (stereo not shown) | 7.32 |
| COc1ccc(-c2nn(C)c(=O)c3ccccc23)cc1NC(=O)Cn1nc(C)c2ccccc2c1=O | -57.5 |
| O=C(O)CNc1nc(Cl)ccc1[N+](=O)[O-] | 6.24 |
| Cn1cnnc1-c1cccc(NS(=O)(=O)c2ccc(N3CCCC3=O)cc2)c1 | 9.92 |
| CC(C)(C)c1ccc(OCCN2CCCC2)cc1 | -20.6 |
| O=C(CCc1ccccc1)Nc1cc(NC(=O)CCc2ccccc2)cc(C(=O)O)c1 | -22 |
| COc1ccccc1C1/C(=C(\O)c2ccc3c(c2)OCCO3)C(=O)C(=O)N1Cc1cccnc1 (stereo not shown) | 18.9 |
| NC[C@H]1O[C@H](O[C@H]2[C@H](O)[C@@H](O[C@H]3O[C@H](CO)[C@@H](O)[C@H](N)[C@H]3O)[C@H](N)C[C@@H]2N)[C@H](N)C[C@@H]1O.O=S(=O)(O)O | 4.47 |
| COc1ccc(CCC(C)N2CCC(Oc3ccc(C(=O)N4CCCC4)cc3)CC2)cc1 (stereo not shown) | -65.4 |
| CCc1ccc(-c2cc3c(=O)n(CC(=O)NCCN4CCCCC4C)nc(C)n3n2)cc1 (stereo not shown) | -57.5 |
| CC(C)N(Cc1ccccc1)C(=S)Nc1ccc(F)cc1 | -3.42 |
| Cc1ccc(NC(=O)CSCC(=O)OCc2cc(=O)oc3cc(O)ccc23)c(C)c1 | -53.2 |
| OCCC1CN(Cc2ccccc2-c2ccco2)CCN1C1CCCC1 (stereo not shown) | -63.8 |
| CCOC(=O)C1CCCN(C(=O)c2ccc([N+](=O)[O-])cc2)C1 (stereo not shown) | -14.4 |
| Cc1cccc2c(=O)cc(C(F)(F)F)[nH]c12 | 13.8 |
| COc1ccc(S(=O)(=O)N2CCOCC2)c(Cl)c1Cl | -18.3 |
| CCN1CCN(CC(O)COC(C)C)CC1.Cl (stereo not shown) | 2.08 |
| COc1ccc(-c2cc(C)no2)cc1S(=O)(=O)N1CCCCC1 | 2.3 |
| CCc1c(C)nc2ncnn2c1N1CCCC(C(=O)Nc2ccc(NC(C)=O)cc2)C1 (stereo not shown) | 14.2 |
| COc1cc(C(CC(=O)Nc2ccc(C)cn2)N2Cc3ccccc3C2=O)cc(OC)c1OC (stereo not shown) | -1.38 |
| Cc1ccc2cc(C#N)c(N3CCCN(C(=O)c4cnccn4)CC3)nc2c1 | -42.4 |
| CCOC(=O)Nc1ccc2c(c1)N(C(=O)CCN1CCN(C)CC1)c1ccccc1S2.Cl | -15.2 |
